The source of these data is ChEMBL document CHEMBL1961873, “Compounds: GSK PKIS; Assays: Nanosyn kinase panel” (2012).

Each structure is given as a SMILES string. Values joined by “and” are separate entries in the source; they are usually repeats but may differ in a detail not shown here. Identical values can stand only once.

By inhibition is commonly meant the relative decrease from the control value, in per cent.

In assay [1] the target is T1, Inhibitor of nuclear factor kappa-B kinase subunit epsilon (Homo sapiens) (UniProt Q14164).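 Note: reported values are averaged percent inhibition figures against human IKKε.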
T1 sequence (whole entry): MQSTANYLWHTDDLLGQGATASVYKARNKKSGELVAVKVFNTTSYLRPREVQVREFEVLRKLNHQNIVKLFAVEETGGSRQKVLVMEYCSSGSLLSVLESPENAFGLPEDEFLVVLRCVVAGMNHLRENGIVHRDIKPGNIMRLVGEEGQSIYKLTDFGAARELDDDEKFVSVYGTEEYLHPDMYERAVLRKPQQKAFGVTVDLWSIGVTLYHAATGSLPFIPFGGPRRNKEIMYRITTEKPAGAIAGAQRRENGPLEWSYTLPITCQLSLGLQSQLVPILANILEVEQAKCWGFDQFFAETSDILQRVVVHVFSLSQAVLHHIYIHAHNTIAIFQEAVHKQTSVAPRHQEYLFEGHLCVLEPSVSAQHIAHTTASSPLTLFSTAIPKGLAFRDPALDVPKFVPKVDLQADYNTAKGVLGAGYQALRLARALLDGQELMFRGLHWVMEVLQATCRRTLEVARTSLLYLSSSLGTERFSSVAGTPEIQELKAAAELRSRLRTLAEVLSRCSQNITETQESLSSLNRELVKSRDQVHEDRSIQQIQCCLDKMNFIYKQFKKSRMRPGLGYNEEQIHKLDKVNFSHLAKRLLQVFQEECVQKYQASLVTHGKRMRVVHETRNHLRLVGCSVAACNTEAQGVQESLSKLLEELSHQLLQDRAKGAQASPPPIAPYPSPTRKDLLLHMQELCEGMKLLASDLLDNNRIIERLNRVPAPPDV
Conditions: at 1 µM.

Assay [2] concerns the target T2, Serine/threonine-protein kinase Nek1 (Homo sapiens) (UniProt Q96PY6).
T2 sequence (whole entry): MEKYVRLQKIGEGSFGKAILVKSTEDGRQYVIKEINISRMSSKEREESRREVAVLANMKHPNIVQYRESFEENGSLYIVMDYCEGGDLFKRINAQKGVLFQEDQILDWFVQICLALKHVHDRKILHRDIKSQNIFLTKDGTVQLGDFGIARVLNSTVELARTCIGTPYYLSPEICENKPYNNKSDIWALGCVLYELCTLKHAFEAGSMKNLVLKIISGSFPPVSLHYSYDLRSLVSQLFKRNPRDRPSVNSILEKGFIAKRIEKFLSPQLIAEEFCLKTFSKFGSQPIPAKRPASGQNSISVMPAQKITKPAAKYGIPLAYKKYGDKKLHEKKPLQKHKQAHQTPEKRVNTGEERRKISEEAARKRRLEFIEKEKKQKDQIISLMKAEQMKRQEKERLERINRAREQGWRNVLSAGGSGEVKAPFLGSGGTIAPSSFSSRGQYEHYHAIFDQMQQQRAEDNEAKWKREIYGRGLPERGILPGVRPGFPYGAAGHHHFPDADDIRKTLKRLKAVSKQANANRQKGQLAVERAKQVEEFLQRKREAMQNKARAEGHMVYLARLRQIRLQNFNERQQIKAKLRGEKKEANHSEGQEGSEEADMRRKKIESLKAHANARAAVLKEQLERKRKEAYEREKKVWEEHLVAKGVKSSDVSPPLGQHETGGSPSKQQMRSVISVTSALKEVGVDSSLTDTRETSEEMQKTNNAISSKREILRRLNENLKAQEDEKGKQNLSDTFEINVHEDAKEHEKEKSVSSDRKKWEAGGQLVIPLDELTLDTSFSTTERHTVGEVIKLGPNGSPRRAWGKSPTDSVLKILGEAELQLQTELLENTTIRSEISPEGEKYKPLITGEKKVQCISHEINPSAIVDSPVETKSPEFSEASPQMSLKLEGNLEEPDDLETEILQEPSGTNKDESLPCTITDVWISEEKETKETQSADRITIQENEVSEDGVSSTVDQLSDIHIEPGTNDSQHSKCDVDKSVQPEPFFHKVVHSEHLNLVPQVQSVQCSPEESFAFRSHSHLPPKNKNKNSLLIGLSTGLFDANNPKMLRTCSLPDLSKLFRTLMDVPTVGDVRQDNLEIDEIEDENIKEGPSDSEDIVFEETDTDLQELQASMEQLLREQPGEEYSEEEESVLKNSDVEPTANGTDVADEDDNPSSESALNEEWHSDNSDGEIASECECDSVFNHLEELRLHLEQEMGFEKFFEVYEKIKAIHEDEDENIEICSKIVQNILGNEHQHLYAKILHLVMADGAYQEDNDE
Conditions: at 0.1 µM.

Assay [3] addresses T2, Serine/threonine-protein kinase Nek1 (Homo sapiens). Conditions: at 1 µM.
For assay [4], the target named is T3, Serine/threonine-protein kinase Nek2 (Homo sapiens) (UniProt P51955).
T3 sequence (whole entry): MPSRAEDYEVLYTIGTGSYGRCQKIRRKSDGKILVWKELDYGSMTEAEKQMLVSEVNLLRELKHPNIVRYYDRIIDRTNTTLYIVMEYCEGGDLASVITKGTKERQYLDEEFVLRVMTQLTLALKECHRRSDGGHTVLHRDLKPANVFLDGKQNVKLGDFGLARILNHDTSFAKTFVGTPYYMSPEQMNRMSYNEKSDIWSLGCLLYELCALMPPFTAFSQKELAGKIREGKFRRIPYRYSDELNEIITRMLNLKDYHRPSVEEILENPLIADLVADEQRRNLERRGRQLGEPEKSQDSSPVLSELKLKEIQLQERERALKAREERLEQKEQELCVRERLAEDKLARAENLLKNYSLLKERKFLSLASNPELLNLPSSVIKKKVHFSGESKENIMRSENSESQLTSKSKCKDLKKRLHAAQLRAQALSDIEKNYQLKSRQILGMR
Conditions: at 0.1 µM.

Assay [5] addresses T3, Serine/threonine-protein kinase Nek2 (Homo sapiens). Conditions: at 1 µM.
The target in assay [6] is Serine/threonine-protein kinase Nek6 (Homo sapiens) (UniProt Q9HC98). Conditions: at 0.1 µM.
Chain of Serine/threonine-protein kinase Nek6 (Homo sapiens) (Q9HC98 whole entry): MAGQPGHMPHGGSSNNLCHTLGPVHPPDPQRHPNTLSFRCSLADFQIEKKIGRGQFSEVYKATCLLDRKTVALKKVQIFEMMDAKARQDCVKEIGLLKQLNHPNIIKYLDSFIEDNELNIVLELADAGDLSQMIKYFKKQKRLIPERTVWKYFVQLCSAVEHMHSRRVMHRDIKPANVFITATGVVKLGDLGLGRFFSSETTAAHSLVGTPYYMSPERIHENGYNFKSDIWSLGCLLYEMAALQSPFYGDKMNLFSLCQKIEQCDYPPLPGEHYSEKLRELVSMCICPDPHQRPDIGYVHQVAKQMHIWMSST
Assay [7] has the same target. Conditions: at 1 µM.
The target of assay [8] is Serine/threonine-protein kinase Nek7 (Homo sapiens) (UniProt Q8TDX7). Conditions: at 0.1 µM.
Chain of Serine/threonine-protein kinase Nek7 (Homo sapiens) (Q8TDX7 whole entry, looked up): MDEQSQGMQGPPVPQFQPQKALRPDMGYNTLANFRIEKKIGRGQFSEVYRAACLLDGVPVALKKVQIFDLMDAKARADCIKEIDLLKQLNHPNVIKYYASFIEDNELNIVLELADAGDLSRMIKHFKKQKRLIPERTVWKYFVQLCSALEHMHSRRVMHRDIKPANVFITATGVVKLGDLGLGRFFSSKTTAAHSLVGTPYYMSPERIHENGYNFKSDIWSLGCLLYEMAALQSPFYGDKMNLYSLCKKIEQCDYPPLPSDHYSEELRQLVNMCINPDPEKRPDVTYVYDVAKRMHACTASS
Assay [9] has the same target. Conditions: at 1 µM.
In assay [10] the target is T4, Serine/threonine-protein kinase Nek9 (Homo sapiens) (UniProt Q8TD19).
T4 sequence (whole entry): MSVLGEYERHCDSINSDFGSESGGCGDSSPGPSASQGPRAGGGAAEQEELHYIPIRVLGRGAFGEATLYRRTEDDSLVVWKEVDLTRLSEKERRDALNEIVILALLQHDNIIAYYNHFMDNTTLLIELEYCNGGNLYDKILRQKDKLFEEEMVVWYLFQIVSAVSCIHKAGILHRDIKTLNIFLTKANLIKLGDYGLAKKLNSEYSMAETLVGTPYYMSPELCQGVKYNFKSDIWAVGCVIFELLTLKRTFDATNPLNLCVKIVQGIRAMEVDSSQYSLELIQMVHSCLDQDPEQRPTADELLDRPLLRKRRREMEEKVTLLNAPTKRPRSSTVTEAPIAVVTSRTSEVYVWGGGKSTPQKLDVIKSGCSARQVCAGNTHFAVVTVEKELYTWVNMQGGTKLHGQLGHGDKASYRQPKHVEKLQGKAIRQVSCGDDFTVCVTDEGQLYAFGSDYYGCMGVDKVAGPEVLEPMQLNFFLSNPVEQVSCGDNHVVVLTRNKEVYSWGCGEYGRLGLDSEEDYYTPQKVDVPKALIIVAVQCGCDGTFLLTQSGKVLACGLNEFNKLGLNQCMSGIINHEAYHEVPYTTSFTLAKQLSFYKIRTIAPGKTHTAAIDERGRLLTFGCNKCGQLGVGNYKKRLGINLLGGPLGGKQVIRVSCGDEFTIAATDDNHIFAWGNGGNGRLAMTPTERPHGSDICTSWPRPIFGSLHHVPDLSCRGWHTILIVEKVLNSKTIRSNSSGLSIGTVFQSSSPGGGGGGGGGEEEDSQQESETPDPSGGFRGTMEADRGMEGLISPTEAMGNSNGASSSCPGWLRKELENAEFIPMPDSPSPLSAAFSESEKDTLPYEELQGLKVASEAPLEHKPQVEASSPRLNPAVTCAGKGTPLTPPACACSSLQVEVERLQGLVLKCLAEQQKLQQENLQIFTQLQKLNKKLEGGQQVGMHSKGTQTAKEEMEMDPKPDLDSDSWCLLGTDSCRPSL
Conditions: at 0.1 µM.

The target in assay [11] is T4, Serine/threonine-protein kinase Nek9 (Homo sapiens). Conditions: at 1 µM.
The target in assay [12] is Serine/threonine-protein kinase PLK1 (Homo sapiens) (UniProt P53350). Conditions: at 0.1 µM.
Chain of Serine/threonine-protein kinase PLK1 (Homo sapiens) (P53350 whole entry): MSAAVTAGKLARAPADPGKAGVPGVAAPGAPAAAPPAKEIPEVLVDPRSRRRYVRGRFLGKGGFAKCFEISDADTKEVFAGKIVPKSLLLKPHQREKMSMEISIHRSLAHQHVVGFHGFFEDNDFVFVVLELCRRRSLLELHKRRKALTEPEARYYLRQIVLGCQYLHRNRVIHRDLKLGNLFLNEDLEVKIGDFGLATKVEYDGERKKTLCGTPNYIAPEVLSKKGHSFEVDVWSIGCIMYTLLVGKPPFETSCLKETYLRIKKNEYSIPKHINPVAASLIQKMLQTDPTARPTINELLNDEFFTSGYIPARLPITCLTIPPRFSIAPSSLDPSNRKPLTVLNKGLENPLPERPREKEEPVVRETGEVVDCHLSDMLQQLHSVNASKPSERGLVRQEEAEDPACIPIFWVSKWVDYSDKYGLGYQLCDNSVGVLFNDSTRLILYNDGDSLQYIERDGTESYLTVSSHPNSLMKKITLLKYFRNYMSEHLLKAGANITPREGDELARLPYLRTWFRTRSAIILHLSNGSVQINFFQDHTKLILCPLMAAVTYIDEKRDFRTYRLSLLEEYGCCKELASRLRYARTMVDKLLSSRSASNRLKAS
Assay [13] has the same target. Conditions: at 1 µM.
Assay [14] concerns the target T5, Dual specificity protein kinase TTK (Homo sapiens) (UniProt P33981).
T5 sequence (whole entry): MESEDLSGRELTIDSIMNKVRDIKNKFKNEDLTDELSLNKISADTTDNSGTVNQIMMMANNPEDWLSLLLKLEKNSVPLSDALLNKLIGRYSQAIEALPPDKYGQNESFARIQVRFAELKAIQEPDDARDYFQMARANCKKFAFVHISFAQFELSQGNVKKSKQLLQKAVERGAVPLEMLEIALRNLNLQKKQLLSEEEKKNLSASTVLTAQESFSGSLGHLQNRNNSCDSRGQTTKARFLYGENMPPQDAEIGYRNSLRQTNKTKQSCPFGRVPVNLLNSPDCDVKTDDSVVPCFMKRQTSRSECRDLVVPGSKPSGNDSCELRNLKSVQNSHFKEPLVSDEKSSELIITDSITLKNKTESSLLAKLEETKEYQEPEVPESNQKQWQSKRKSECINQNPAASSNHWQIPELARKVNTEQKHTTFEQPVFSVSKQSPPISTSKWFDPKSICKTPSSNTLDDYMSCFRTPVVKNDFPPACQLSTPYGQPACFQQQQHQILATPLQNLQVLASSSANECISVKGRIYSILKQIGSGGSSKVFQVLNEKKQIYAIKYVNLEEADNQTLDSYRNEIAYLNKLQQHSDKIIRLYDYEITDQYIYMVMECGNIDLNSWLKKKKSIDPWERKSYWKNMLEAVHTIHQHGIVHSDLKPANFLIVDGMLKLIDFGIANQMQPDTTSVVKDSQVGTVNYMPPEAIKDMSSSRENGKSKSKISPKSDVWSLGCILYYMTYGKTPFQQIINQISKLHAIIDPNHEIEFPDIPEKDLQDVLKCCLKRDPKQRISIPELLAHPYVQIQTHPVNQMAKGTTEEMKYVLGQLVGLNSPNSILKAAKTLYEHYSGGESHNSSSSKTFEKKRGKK
Conditions: at 0.1 µM.

The test system of assay [15] is T6, Receptor-type tyrosine-protein kinase FLT3 (Homo sapiens), P36888 [D835Y].
T6 sequence (whole entry): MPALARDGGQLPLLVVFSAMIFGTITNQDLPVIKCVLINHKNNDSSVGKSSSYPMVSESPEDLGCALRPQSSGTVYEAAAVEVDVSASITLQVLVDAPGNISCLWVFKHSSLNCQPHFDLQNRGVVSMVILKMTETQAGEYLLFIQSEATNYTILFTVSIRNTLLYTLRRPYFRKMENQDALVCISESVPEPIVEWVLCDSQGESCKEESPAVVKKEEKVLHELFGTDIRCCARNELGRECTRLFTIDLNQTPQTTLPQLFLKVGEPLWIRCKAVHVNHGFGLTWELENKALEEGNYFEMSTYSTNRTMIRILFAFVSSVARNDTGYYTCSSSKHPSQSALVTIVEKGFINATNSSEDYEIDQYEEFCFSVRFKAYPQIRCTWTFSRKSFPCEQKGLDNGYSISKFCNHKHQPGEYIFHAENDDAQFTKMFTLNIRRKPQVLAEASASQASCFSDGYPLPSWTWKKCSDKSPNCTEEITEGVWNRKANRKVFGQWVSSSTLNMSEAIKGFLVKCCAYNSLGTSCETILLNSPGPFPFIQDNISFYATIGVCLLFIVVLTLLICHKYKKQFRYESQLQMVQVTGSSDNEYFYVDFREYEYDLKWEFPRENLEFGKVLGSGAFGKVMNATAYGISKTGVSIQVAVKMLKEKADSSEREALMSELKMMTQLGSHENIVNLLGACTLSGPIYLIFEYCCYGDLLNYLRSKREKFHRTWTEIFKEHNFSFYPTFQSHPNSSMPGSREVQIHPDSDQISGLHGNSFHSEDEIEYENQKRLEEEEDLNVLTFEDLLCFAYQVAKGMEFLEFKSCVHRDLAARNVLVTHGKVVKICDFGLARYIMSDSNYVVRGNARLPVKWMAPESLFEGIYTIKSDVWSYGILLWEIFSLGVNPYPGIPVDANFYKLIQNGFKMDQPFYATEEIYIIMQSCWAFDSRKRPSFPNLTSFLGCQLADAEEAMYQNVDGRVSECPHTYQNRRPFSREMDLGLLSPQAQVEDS
Conditions: at 1 µM.

Assay [16] has as its target Vascular endothelial growth factor receptor 3 (Homo sapiens) (UniProt P35916). Conditions: at 0.1 µM.
For assay [17] the target is unchanged. Conditions: at 1 µM.
Assay [18] concerns the target Macrophage colony-stimulating factor 1 receptor (Homo sapiens) (UniProt P07333). Conditions: at 0.1 µM.
For assay [19] the target is unchanged. Conditions: at 1 µM.
In assay [20] the target is Tyrosine-protein kinase Fyn (Homo sapiens) (UniProt P06241). Conditions: at 0.1 µM.
Chain of Tyrosine-protein kinase Fyn (Homo sapiens) (P06241 2-537 limits assumed): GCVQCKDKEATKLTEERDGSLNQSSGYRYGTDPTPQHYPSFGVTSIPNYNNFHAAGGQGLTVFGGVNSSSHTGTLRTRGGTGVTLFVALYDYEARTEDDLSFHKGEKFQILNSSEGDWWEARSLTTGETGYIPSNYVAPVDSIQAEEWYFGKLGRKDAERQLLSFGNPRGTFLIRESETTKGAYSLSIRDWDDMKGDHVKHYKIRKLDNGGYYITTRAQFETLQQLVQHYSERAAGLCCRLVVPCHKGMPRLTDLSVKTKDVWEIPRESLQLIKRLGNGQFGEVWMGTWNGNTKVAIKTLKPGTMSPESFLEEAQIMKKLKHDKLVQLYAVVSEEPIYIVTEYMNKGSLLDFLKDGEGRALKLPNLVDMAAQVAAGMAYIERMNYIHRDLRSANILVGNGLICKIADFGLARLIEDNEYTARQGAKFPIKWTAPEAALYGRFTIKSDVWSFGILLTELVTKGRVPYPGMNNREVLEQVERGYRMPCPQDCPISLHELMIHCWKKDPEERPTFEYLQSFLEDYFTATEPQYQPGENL

Chain of Vascular endothelial growth factor receptor 3 (Homo sapiens) (P35916 whole entry): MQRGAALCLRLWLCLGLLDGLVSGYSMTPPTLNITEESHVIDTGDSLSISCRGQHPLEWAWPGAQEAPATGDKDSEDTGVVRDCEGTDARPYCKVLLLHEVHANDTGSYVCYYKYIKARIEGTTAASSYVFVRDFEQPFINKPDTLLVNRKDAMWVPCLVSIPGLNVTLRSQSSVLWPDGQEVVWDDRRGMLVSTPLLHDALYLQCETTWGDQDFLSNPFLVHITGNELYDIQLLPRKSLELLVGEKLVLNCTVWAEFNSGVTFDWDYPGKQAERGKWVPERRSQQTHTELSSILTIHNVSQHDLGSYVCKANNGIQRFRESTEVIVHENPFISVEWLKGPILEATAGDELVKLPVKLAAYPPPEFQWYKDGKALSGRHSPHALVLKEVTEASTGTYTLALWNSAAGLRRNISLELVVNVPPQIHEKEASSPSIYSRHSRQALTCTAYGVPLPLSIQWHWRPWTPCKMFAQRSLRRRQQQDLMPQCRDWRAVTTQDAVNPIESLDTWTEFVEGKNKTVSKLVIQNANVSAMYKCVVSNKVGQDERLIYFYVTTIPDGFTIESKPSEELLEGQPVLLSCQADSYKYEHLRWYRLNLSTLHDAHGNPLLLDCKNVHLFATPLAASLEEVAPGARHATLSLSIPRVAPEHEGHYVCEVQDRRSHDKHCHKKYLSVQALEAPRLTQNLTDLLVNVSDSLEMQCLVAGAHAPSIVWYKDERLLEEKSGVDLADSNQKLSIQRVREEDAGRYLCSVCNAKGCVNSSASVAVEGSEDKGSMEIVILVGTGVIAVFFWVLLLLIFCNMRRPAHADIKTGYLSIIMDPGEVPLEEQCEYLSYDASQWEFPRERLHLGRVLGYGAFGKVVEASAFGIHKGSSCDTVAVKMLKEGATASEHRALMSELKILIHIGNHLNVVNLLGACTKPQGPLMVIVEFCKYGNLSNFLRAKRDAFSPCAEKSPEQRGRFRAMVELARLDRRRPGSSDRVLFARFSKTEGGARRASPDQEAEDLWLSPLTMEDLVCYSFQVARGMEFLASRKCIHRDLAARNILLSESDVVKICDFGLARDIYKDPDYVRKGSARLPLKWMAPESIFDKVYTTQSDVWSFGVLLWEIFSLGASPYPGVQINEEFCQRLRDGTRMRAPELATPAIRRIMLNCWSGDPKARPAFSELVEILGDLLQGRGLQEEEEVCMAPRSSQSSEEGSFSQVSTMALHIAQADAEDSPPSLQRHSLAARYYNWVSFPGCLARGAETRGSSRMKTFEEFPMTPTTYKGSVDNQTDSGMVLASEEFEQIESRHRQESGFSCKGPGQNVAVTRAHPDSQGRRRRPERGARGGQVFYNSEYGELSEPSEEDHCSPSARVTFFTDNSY
Chain of Macrophage colony-stimulating factor 1 receptor (Homo sapiens) (P07333 whole entry): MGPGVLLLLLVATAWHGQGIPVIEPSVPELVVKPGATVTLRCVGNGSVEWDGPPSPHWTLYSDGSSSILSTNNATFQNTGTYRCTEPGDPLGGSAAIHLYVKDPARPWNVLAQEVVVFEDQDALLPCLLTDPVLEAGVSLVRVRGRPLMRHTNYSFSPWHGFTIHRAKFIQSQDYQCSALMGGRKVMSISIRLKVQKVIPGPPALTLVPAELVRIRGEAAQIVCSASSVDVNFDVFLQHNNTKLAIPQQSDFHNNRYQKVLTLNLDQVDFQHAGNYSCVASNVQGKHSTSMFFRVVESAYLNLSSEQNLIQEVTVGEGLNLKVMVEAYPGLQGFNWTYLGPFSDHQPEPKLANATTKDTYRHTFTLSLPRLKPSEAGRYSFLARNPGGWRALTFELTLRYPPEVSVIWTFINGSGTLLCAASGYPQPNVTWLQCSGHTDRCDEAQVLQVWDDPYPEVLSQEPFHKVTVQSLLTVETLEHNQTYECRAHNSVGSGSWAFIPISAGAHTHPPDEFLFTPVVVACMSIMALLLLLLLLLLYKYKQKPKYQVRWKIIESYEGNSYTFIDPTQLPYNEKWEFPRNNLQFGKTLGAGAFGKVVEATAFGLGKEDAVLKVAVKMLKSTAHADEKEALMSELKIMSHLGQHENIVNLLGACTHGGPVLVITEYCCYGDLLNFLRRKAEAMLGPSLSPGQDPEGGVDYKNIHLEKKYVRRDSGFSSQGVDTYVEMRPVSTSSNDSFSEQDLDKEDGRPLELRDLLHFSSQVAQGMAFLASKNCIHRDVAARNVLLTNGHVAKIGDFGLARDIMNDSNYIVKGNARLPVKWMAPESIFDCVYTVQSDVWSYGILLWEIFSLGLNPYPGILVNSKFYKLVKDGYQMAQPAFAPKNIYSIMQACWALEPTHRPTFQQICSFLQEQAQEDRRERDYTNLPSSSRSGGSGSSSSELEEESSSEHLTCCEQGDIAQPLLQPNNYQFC

As to `CN1CCC(C(=O)Nc2n[nH]c3nc(-c4ccc(O)cc4)c(Br)cc23)CC1`, the inhibition in assay [1] was 9.87% and 4.68%; in [2], 2.56% and 2.33%; in assay [3], 5.56% and 3.3%; in [4] it was 4.35% and 2.88%; in assay [5], 2.67% and 2.08%; in assay [6], 3.12% and 2.62%. In addition, the inhibition in assay [7] is 6.77% and 0.79%; in assay [8], 7.02% and 1.88%; in assay [9], 10% and 8.97%; in assay [10], 9.98% and 4.62%; in [11], 13.7% and 6.47%; in [12], 6% and 2.01%. Moreover, the inhibition is 2.87% and 3.17% in assay [13]; 16.1% and 0.86% in assay [14]; 1.05% and 6.99% in assay [15]; -8.86% and 1.93% in assay [16]; 2.2% in assay [17]; -1.7% and 0.14% in assay [18]. Moreover, the inhibition in assay [19] is 0.92% and 5.04%; in assay [20], 0.13% and 0.97%.
